HT1080-NT tox – kills 2HG-producing HT-1080-NT fibrosarcoma cells. HT-1080-NT fibrosarcoma viability, CellTiter-Glo ATP luminescence, 48 h. Potency, µM (series often up to 46.1 µM), inactives show top-dose activity, negative = less viability, most hits filed as cytotoxic. 360,000 tested, 1.6% active. AID 686970;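 note: NT is the 2HG producing partner of a matched IDH1 knockdown line; potency is the fitted concentration of half-maximal effect; 0% = DMSO-treated cells and -100% = media-only wells without cells; nearly all actives have a fitted effect of over 55% in size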
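HT-1080-NT fibrosarcoma cells (2HG-overproducing), 750 cells/well in RPMI with 5% FBS, dosed after 2 h and incubated 48 h at 37C. CellTiter-Glo luminescence normalized to DMSO and no-cell wells; concentration-response curves fitted and classed.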
TDP1 cell CPT – DT40-hTDP1 cell growth loss with CPT | chicken DT40 Tdp1-/-;hTDP1 cells + 20 nM CPT, ATP luminescence, 48 h | Potency, µM (series often up to 46.2 µM), for inactives: at the highest dose activity change, negative = growth inhibition, usual class: inhibitors | 420,000 tested, 12% active; note: potency is the fitted concentration of half-maximal effect; nearly all actives have a fitted effect of over 55% in size
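Cell growth measured by CellTiter-Glo luminescence after a minimum 48 h, 37 C compound exposure with 20 nM CPT in Tdp1-knockout DT40 cells stably expressing hTDP1, seeded 400/well; qHTS titration format.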
IL-1B inflam inh – inflammasome signaling inhibition, IL-1 beta readout; THP-1 LPS/ATP IL-1B secretion, AlphaLISA, 16 h; hits give low values; activity change, % at 57.5 µM; 360,000 tested, 4.7% active; AID 743279; in the data active = activity change below about -50%; inconclusive = mostly about -30% to -49%
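Secreted IL-1B measured by AlphaLISA bead assay after 16 h compound exposure of THP-1 cells; compounds (final up to 57.5 uM) added 1 h before LPS (250 ng/mL) and ATP (1.25 mM) stimulation; lower signal means less secretion.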
HT1080 IDH1KD tx – HT-1080 IDH1 knockdown cell toxicity (counter line); AID 686971; 360,000 tested, 2% active; Potency, µM (doses to about 46.1 µM), for inactives: at the top dose activity, negative = toxicity, usual class: cytotoxic; HT-1080 IDH1 knockdown viability, ATP luminescence, 48 h;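 note: potency is the fitted concentration of half-maximal effect; 0% = DMSO wells and -100% = cell-free medium wells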
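HT-1080-IDH1KD cells (IDH1 knocked down), 750/well in RPMI with 5% FBS, treated with compound 48 h at 37 degrees C. Viability by CellTiter-Glo luminescence, normalised to DMSO and no-cell wells; concentration-response curves classed.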
DT40 TDP1 no CPT – qHTS for Inhibitors of human tyrosyl-DNA phosphodiesterase 1 (TDP1): qHTS in cells in absence of CPT | Potency, µM (doses to about 46.2 µM), without a hit: at the top dose activity change, negative = growth inhibition, usual class: inhibitors | AID 686978, 2013 | DT40 Tdp1-/- hTDP1 cells, no CPT, ATP luminescence, 48 h | 420,000 tested, 15% active; note: potency is the fitted concentration of half-maximal effect; nearly all actives have a fitted effect of over 55% in size
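Readout: luminescence from CellTiter-Glo after 30 min in the dark at RT. Cells: DT40 Tdp1-/- with stable hTDP1, 400/well. Exposure: compounds alone, ≥48 hr, 37 °C.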
ALOX12 inh – blocks human arachidonate 12S-lipoxygenase; Potency, µM (highest dose often 108 µM), for inactives: top-dose activity change, negative = inhibition, usual class: inhibitors; AID 1671190; P18054; purified 12hLO, xylenol orange hydroperoxide absorbance; 580,000 tested, 1.1% active; note: potency is the fitted concentration of half-maximal effect
Target sequence (P18054 whole entry, looked up): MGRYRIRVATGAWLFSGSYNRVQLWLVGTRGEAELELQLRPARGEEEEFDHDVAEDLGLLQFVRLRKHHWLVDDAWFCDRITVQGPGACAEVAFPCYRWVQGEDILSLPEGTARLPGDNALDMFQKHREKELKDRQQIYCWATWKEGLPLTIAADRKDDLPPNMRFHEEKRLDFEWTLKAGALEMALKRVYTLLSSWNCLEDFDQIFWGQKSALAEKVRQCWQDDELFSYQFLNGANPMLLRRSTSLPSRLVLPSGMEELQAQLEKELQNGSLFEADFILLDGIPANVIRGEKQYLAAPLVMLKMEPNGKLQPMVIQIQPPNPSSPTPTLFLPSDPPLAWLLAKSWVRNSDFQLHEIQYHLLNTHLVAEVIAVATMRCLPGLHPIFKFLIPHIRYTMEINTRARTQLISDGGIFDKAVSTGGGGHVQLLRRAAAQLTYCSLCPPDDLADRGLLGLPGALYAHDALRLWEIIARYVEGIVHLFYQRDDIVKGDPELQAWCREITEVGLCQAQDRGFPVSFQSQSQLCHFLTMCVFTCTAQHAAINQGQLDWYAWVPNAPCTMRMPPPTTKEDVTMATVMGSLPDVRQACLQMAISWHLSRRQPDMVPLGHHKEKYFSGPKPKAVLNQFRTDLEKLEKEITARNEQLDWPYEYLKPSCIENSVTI
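Hydroperoxide product was detected by ferrous iron/xylenol orange as the 573 to 405 nm absorbance ratio. Arachidonic acid at 40 uM (final) was turned over for 30 min at room temperature by 150 nM human 12hLO, pH 7.0 Hepes buffer, after 15 min compound preincubation.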
* marks the source's active call; other numbers are inactive results; ? = inconclusive; · = no result given; [ ] = remark or other dose. Many of the other results were omitted from the sample, so hits are more common in it than they were. Unless noted, calls come from the whole dose curve; as a rule, active = well fitted curve in the direction sought with a large enough effect; inconclusive = small, poorly fitted or top-dose-only effect, or another doubt; inactive = no such curve, though single readings can be large; an effect the other way counts as inactive or inconclusive. Unless noted, % is set by controls: 0 for no effect and ±100 for the full control effect.

SMILES | HT1080-NT tox | TDP1 cell CPT | IL-1B inflam inh | HT1080 IDH1KD tx | DT40 TDP1 no CPT | ALOX12 inh
COc1ccccc1C(=O)Nc1nc2ccc(S(=O)(=O)N3CCCC3)cc2s1 | · | -2% | · | · | -25% | -22%
NS(=O)(=O)c1ccc(-c2ccc(/C=N/NC(=O)c3ccc([N+](=O)[O-])cc3)o2)cc1 | 0% | -14% | -4 | -2% | 8% | -4%
CC(C)Nc1nc(SC(C)C(=O)Nc2ccccc2)nc(N(C)C)n1 (stereo unspecified) | -16% | 7% | -87* | -13% | -27% | -8%
COc1ccccc1NC(=O)C1=C(C)Nc2nc(SCc3ccccc3)nn2C1c1ccccn1 (stereo unspecified) | · | 8.2µM* | · | · | ? | -12%
CCc1ccc(NC(=O)c2ccc3c(c2)CCN3S(C)(=O)=O)cc1 | -11% | ? | -23 | -18% | 26µM* | ?
CC(C)(C)NC(=S)N/N=C\c1ccc(-c2ccc([N+](=O)[O-])cc2)o1 | 13% | 9.2µM* | · | 4% | 9.2µM* | 45µM*
COc1ccc2c(c1)C(NC(C)=O)C(=O)N2CCOc1ccccc1 (stereo unspecified) | · | · | · | · | · | -26%
CCN1CCN(CCN2CC3(CCN(C4CCOCC4)CC3)OC2=O)CC1 | · | · | · | · | · | 72%
CC(C)(C)OC(=O)NC[C@H]1OC[C@@H](N)[C@@H]1O | · | · | · | · | · | -16%[176 µM]
Cc1ccc(S(=O)(=O)N2C[C@@H]3[C@H]4CC[C@H](C4)[C@@H]3[C@@H](C)[C@@H]2c2cn(Cc3ccccc3)c3ncccc23)cc1 | 0% | 23µM* | -18 | -4% | 21µM* | -18%
COc1ccc(NC(=O)CSc2nc(O)cc(=O)n2-c2ccc(OC)cc2)cc1 | 10% | 6% | 5 | 11% | -9% | 13µM*
CCOc1ccc(N(C(=O)c2snc(C(N)=O)c2N)C(C(=O)NCC2CCCO2)c2ccco2)cc1 (stereo unspecified) | -14% | ? | -7 | 0% | ? | -4%
COc1ccc(C(C(=O)NC2CCCC2)N(C(=O)c2ccoc2C)c2cc(C)cc(C)c2)cc1 (stereo unspecified) | -17% | 26µM* | ? | -30% | 29µM* | 12%
Cc1ccc(C2(O)CCN(c3nc(C)ccc3C(N)=O)CC2)nc1 | · | · | · | · | · | -2%
O=C1CCN(C(=O)CC2CCCCC2)CCCC(c2nc(-c3cccnc3)no2)CCN1 (stereo unspecified) | · | · | · | · | · | 1%
CCCCCCCCNS(=O)(=O)CCNCc1ccccc1 | -5% | ? | ? | -3% | ? | 26%
COc1ccc(-c2cc(C)no2)cc1S(=O)(=O)N(C)c1ccc(C)cc1 | ? | 10µM* | 24 | ? | 9.2µM* | -2%
O=C(O)CC1C(=O)NCCN1CCc1ccccc1 (stereo unspecified) | · | · | · | · | · | -4%
O=C(NCCCl)Nc1ccc(Cl)c([N+](=O)[O-])c1 | 0% | ? | -21 | 0% | ? | -17%
CCOC(=O)c1cccc(NS(=O)(=O)c2cc3c(cc2C)NC(=O)CO3)c1 | · | 18µM* | · | · | 18µM* | -17%
O=C(NCCN1CCN(c2cccc(Cl)c2)CC1)c1ccc(CSc2nc3ccncc3[nH]2)cc1 | ? | ? | -63* | ? | ? | 8%
COc1cccc(/C=N/NC(=O)c2cnn(-c3ccccc3)c2N)c1 | 5% | ? | 55 | -7% | 21µM* | 154%
COc1cc(O)c(NC(C)=O)c2nonc12 | 0% | -15% | 9 | -2%[9.24 µM] | -16% | 3%
O=C(NCC(c1ccco1)N1CCCCC1)C(c1ccccc1)c1ccccc1 (stereo unspecified) | 1% | 16µM* | ? | -6% | ? | -1%
Nc1ncnc2c1c(I)cn2C1OC(CO)C(O)C1O (stereo unspecified) | · | 0.49µM* | · | · | 0.28µM* | -6%
SMILES | HT1080-NT tox | TDP1 cell CPT | IL-1B inflam inh | HT1080 IDH1KD tx | DT40 TDP1 no CPT | ALOX12 inh
CCC(=O)c1cc(F)ccc1OCC(=O)N1CCN(c2ccc(F)cc2)CC1 | -27% | 18µM* | 5 | -9% | 21µM* | -3%
O=C(CN1Cc2nc(Nc3ccc(C(F)(F)F)cc3)ccc2OCC1=O)N1CCCC1 | · | · | · | · | · | -25%[176 µM]
CC1CN(C)C(C)CC1O (stereo unspecified) | · | · | · | · | · | 27%
Cn1c(=O)c2[nH]c(N3CCN(C(=O)CN4CCCC4)CC3)nc2n(C)c1=O | · | · | · | · | · | 1%
COc1ccc(-c2cc3nc(C4CCN(C(=O)OC(C)(C)C)CC4)c(C(=O)Nc4cc(C)cc(C)c4)cn3n2)cc1 | · | ? | · | · | 16µM* | 2%
O=C1NCCOC(=O)[C@H](Cc2ccc(F)cc2)C/C=C\C[C@H]1CC(=O)N(CCO)Cc1ccccc1 | 7% | 8.2µM* | 6 | 3% | 9.2µM* | 0%
COc1ccc(CC(=O)Nc2cccc(NC(=O)C(C)n3cccn3)c2)cc1F (stereo unspecified) | · | · | · | · | · | -2%
Cc1[nH]n(-c2ccccc2)c(=O)c1/C=N/NC(=O)C(C)C | -8% | 15µM* | 7 | -24% | ? | ?
O=C(O)CCNS(=O)(=O)c1ccc(F)c(Cl)c1 | · | · | · | · | · | 8%
Cc1ccc(C)c(NC(=O)C2CCN(c3ncnc4c3nc3n4CCCCC3)CC2)c1 | · | -11% | · | · | 2% | -23%
CCCc1nc2ccccc2c(C(=O)OCC(=O)NC(C)(C)C)c1CC | · | · | · | · | · | -4%
O=C(O)c1ccc(-c2ccc(/C=N/Nc3ccc([N+](=O)[O-])cc3)o2)cc1 | -28% | ? | 5 | -27% | -26% | ?
Cn1c(=S)c2[nH]c(SCCN3CCCC3)nc2n(C)c1=O | -3% | ? | 29 | -4% | 23µM* | -16%
